Compound activity deposited in PubChem by several laboratories.
This is a sample that favours compounds with a hit; in the whole collection about 4.6% have one here.
PfHsp90 yeast 2: reduces growth (ATP signal) of yeast expressing P. falciparum Hsp90; inhibition, % at 9.4 µM; 310,000 tested, 0.32% active; S. cerevisiae expressing PfHsp90, BacTiter-Glo ATP, 48 h; yeast lacking PDR1 and PDR3 efflux regulators;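 active means every replicate shows inhibition above about 80%, whatever the replicate mean, limit read from the data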;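 further: 0% = DMSO neutral controls and 100% = 20 µM radicicol positive controls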
tim23-1 inh: growth inhibitors of tim23-1 mutant yeast; inhibition, % at 20 µM; S. cerevisiae tim23-1 growth, BacTiter-Glo luminescence, 24 h; 330,000 tested, 1.3% active;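 active means growth inhibition of the mutant yeast at or above 50%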;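 further: temperature-sensitive mutant grown at 25 °C; plate controls were DMSO-treated mutant yeast for no effect and medium wells lacking yeast for full effect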
TIM10 inh: TIM10 yeast growth inhibition; S. cerevisiae TIM10 strain growth, BacTiter-Glo luminescence, 24 h; inhibition, % at 10 µM; 330,000 tested, 1.4% active;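 active means inhibition of 40% or more at the single tested concentration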;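 further: wild-type TIM10 isogenic control strain grown at permissive 25 °C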
SKKanGAS inh: SKKanGAS growth inhibition; S. pyogenes SKKanGAS, kanamycin growth, BacTiter-Glo, 6 h; inhibition, % at 7.5 µM; 300,000 tested, 1.3% active; AID 1662;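 active means mean replicate score, as percent of positive control median, at least 50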;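 further: strain carries kanamycin resistance gene driven by streptokinase promoter and grows in 40 µg/ml kanamycin; loss of luminescence reflects streptokinase promoter inhibition or plain growth inhibition; 0% = median of DMSO wells and 100% = positive control at its reference dose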
V-ATPase pHluor: regulators of yeast V-ATPase proton transport | S. cerevisiae, pHLuorin cytosolic pH fluorescence | response, % at 10 µM | 350,000 tested, 0.37% active; in the data active means response mostly above about 7.3%, no sharp cut-off; inactive means mostly below about 5.4%; further: actives read high
tim10-1 inh: tim10-1 yeast growth inhibition. S. cerevisiae tim10-1 ts strain growth, BacTiter-Glo, 24 h. inhibition, % at 20 µM. 330,000 tested, 2.2% active. AID 463190;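 active means inhibition of at least 40%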;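 further: mutant grown at 25 °C; 0% = DMSO wells with yeast and 100% = wells holding no yeast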
* marks the source's active call; other numbers are inactive results; ? = inconclusive; / = no result shown.

SMILES | PfHsp90 yeast 2 | tim23-1 inh | TIM10 inh | SKKanGAS inh | V-ATPase pHluor | tim10-1 inh
Cn1cccc1C(=O)C(=O)Nc1ccccc1 | 25 | -3 | 6 | 18 | 3 | 6
COc1ccc(-c2cc(C(F)(F)F)c(C#N)c(SCC(=O)Nc3ccc(C)cc3)n2)cc1 | -19 | 3 | 11 | 4 | 2 | -1
O=C(Nc1ccccc1Sc1ccccc1)c1ccccc1F | 15 | -11 | 5 | 61* | 2 | 17
COc1ccc(OC)c(NC(=O)CSc2ncnc3c2cnn3-c2ccccc2Cl)c1 | -26 | 2 | -15 | 25 | 2 | 7
Cc1nc(-c2ccc(S(=O)(=O)Nc3ccc(Br)cc3Cl)s2)cs1 | -10 | 41 | 38 | 74* | -4 | 28
COc1ccc(C2/C=C\CN(C(=O)OCc3ccccc3)CC(=O)N2Cc2ccc(F)cc2)cc1 (stereo not drawn) | / | -2 | -5 | 6 | 8 | 16
O=C(CCN1C(=O)/C(=C/c2ccccc2Cl)SC1=S)NNC(=O)c1ccccc1O | -24 | -5 | 5 | 60* | -13 | 3
COc1ccc(NC(=S)Nc2ccc3snnc3c2)cc1 | 109* | -21 | 0 | 3 | -3 | 24
C=C1C(=O)C23CCC4C(C)(C(=O)OC)CCCC4(C)C2CCC1(O)C3 (stereo not drawn) | 104* | / | / | / | -6 | /
CC(=O)Nc1cccc(-c2cnc(N)c(C(=O)c3cccnc3)n2)c1 | 1 | 4 | 7 | / | 1 | -3
O=C(Cc1cccc2ccccc12)NN1C(=O)/C(=C\c2cccnc2)SC1=S | -31 | 3 | 1 | 4 | -2 | 6
O=[N+]([O-])c1ccc(O)c(/C=N/Nc2ncnc3c2cnn3-c2ccccc2)c1 | 6 | 18 | 11 | 88* | 0 | 12
Cc1csc(NC(=O)c2ccc(Cn3nc(C)c(Br)c3C)o2)n1 | -4 | 49 | 14 | 7 | 3 | 26
Cc1ccccc1N1C(=O)c2sc3nc4c(c(=O)n3c2C1=O)CCC4 | 3 | 26 | 10 | 4 | 1 | 39
COc1ccc(/C=C/C(=O)NC(=S)NNC(=O)c2ccco2)cc1OC | -13 | -37 | -14 | 84* | -1 | -4
CCCCCCCCCc1nc2sc3c(c2c(=O)n1NC(=O)c1ccc([N+](=O)[O-])cc1)CC(C)(C)OC3 | -23 | 11 | -5 | 64* | 2 | 35
CN(C)c1ccc(C(O)Cc2nc3ccccc3n2C)cc1 (stereo not drawn) | 41 | 18 | -11 | 2 | 1 | 3
COc1ccc(/C=C/c2nc3cc(-c4ccccc4)ccc3o2)cc1O | -18 | 33 | 23 | 88* | 2 | 6
CC1(C)SC(=S)N(/N=C/c2ccccc2O)C1N(O)C(=O)Nc1ccccc1 (stereo not drawn) | -9 | 21 | -2 | 24 | -1 | -4
COc1ccc(S(=O)(=O)N2CCC(C(=O)NN3CCCCC3)CC2)cc1OC | 7 | 6 | -1 | / | -1 | 11
Cc1ccccc1N1Cc2ccccc2C1 | 2 | 10 | 1 | -6 | 0 | 8
COc1ccc(C(=O)NNC(=S)NC(=O)/C=C/c2cccs2)cc1 | -38 | -13 | -14 | 62* | -2 | 11
Cc1cccn2c(Nc3ccccc3)c(-c3ccccn3)nc12 | -26 | -37 | 4 | 68* | 5 | -8
CC(C)COC(=O)N(C)C[C@@H]1OCc2cnnn2CCCC(=O)N([C@@H](C)CO)C[C@H]1C | / | / | / | / | 0 | /
COc1cc(C(=O)Nc2cc3c(cc2N2CCCCC2)n(C)c(=O)n3C)cc(OC)c1OC | -12 | 45 | 8 | 6 | 2 | 38
SMILES | PfHsp90 yeast 2 | tim23-1 inh | TIM10 inh | SKKanGAS inh | V-ATPase pHluor | tim10-1 inh
COc1cccc(NC(=O)N(C)C[C@@H]2OCc3cnnn3CCCC(=O)N([C@H](C)CO)C[C@@H]2C)c1 | / | / | / | / | 0 | /
O=C(CSc1ccccc1)Nc1nc2ccccc2[nH]1 | 7 | 5 | 15 | 3 | 32* | -8
COc1ccc(CN2CCOCCOCCOCC2)cc1 | 0 | 6 | -18 | 17 | 14* | -13
COc1ccc(NC(=O)c2c[nH]n3c(=O)cc(C4CCN(C(=O)OC(C)(C)C)CC4)nc23)cc1Cl | -5 | 13 | 5 | 52* | -4 | 8
Nc1ccc2nc(-c3ccc(Cl)cc3)[nH]c2c1 | 11 | 14 | 17 | 84* | 3 | -2
COc1cc(/C=C2/SC(=NCc3ccccc3)N(Cc3ccccc3)C2=O)ccc1O | -24 | -3 | 4 | 85* | 0 | 5
CN1CCN(C(=S)NC(=O)c2ccc(S(=O)(=O)N3CCOCC3)cc2)CC1 | -27 | 9 | 3 | 2 | -2 | -14
Cc1c(-c2ccccc2)c(-c2ccc(OCCN(C)C)cc2)n2ccccc12 | -14 | / | / | / | 1 | /
Cc1nn(-c2ccccc2)c2sc(C(=O)N3CCc4ccccc4C3)cc12 | -33 | / | / | 55* | 3 | /
COc1ccc(CCNC(=O)CC(=O)N/N=C\c2ccc(OCC(N)=O)cc2)cc1OC | / | / | / | / | -2 | /
Cc1cc(C(=O)NNC(=O)c2sccc2C)c(C)o1 | / | -1 | -7 | 5 | -2 | 10
CCc1ccc(Nc2n[n+](-c3ccccc3)c(-c3c(Cl)cccc3Cl)s2)cc1 | -3 | -2 | -6 | 88* | -1 | 10
C=C(C)COc1ccc(-c2[nH]ncc2-c2ccccc2)c(O)c1 | 55 | 22 | 21 | 18 | 1 | 33
Cc1ccc(S(=O)(=O)N2C[C@H]3N(C(=O)OC(C)C)N(C(=O)OC(C)C)C[C@H](OC(=O)Nc4c(C)noc4C)[C@@]3(O)C2)cc1 | / | / | / | / | 1 | /
O=C(O)CN1C(=O)/C(=C\c2cc(Br)ccc2OCc2ccc(Cl)cc2)SC1=S | 25 | / | / | 94* | -1 | /
CC(C)C1C(c2ccccc2)N(C)C(c2ccccc2)CC1(O)c1ccccc1 (stereo not drawn) | 33 | 42 | 29 | 88* | 2 | 19
COc1ccccc1N1CCN(c2nc(C)nc3c2oc2ccccc23)CC1 | / | / | / | ? | 2 | /
CCCCC(CC)Cn1c(O)c(/C=C2\C=NN=C2c2ccccc2)sc1=S (stereo not drawn) | -9 | 1 | 3 | -3 | -2 | 8
Cc1cccc(C(=O)NC(C)C(=O)NC(c2nc3ccccc3[nH]2)C(C)C)c1 (stereo not drawn) | 11 | 5 | 3 | / | 3 | -4
CCOC(=O)C1CCCN(C(=O)c2ccc3c(c2)N(C)C(=O)/C(=C/c2ccccc2Cl)S3)C1 (stereo not drawn) | 28 | 32 | 2 | 105* | -2 | 31
CC(=O)c1cccc(NC(=O)CSc2nnc(C(C)N(C)C)n2Cc2ccccc2)c1 (stereo not drawn) | -18 | 4 | 9 | 2 | -1 | -14
Cn1c(=O)c(C#N)c(-c2ccc(F)cc2)c2cc(C(=O)c3cc(Cl)cc(Cl)c3O)cnc21 | -23 | 29 | 22 | 99* | 0 | 30
CC1CCCN(S(=O)(=O)c2ccc(C(=O)Nc3nnc(C4=COCCO4)o3)cc2)C1 (stereo not drawn) | / | -7 | -7 | 66* | -1 | 10
